Sampled rows, rich in hits. Any-hit rate of the full collection: about 9%.
KinaseGlo FLuc: Kinase-Glo luciferase inhibition (counter-screen). AID 1379. 200,000 compounds, 0.28% hits. Potency, µM (highest dose often 38.3 µM), for inactives: top-dose activity change, negative = inhibition, usual class: inhibitors. Q27757. Kinase-Glo luciferase, ATP luminescence, 8 min; note: % is set by controls: 0 for no effect and ±100 for the full control effect; nearly all actives have a fitted effect of over 60% in size
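Luminescence was the read-out, taken after 8-minute incubation at ambient temperature. Luciferase turned over luciferin with 10 uM ATP in imidazole pH 7.2 buffer containing KCl, MgCl2, Tween 20 and BSA.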
HTT aggregate: reduces HttQ103-GFP aggregates in PC12 cells | PC12 HttQ103-GFP aggregates, Acumen cytometry, 40 h | Potency, µM (top dose mostly 46.1 µM), without a hit: top-dose activity change, negative = inhibition, usual class: inhibitors | 220,000 compounds, 1.1% hits; note: % is set by controls: 0 for no effect and ±100 for the full control effect; nearly all actives have a fitted effect of over 60% in size
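PC12 cells stably carrying ecdysone-inducible HTT exon 1 Q103–GFP were induced with tebufenozide (100 nM final) and treated with library compounds in titration. GFP aggregates in lysates were counted by laser scanning cytometry.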
HTT cytoprotect: Huntington cell model cytoprotection by ATP luminescence; 230,000 compounds, 0.14% hits; Potency, µM (highest dose often 56.4 µM), for the others: cytoprotection (ATP increase), hits mostly activators; PC12 HTT-Q103 induced, cytoprotection, ATP luminescence, 40 h; note: % of control where 0% means no effect; nearly all actives have a fitted effect of over 45% in size
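Cells were plated at 1500 per well in phenol red-free DMEM with 5% equine and 5% calf serum. Tebufenozide (100 nM final) and compounds were added, then ATPlite reagent, and luminescence was read.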
LMNA splice mod: changes lamin A minigene splicing in HeLa cells; 200,000 compounds, 0.01% hits; Potency, µM (highest dose often 46.1 µM), inactives show at the highest dose ratio change, negative = inhibition, usual class: inhibitors; HeLa LMNA splicing GFP/RFP minigene ratio, 48 h; active = well fitted inhibition curve with a large enough effect in the signal ratio, with a control signal flat, not every such curve was filed as active; inconclusive = small, poorly fitted or top-dose-only effect, or effect the other way, or a change in a side signal; the % refers to the signal ratio; note: % is set by controls: 0 for no effect and ±100 for the full control effect
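S3 HeLa stable clones carrying a lamin A-EGFP splicing minigene plus DsRed2 were seeded at 600 cells/well in Opti-MEM with 2% FBS, pin-dosed and incubated 48 h at 37°C. Acumen cytometry (488 nm) gave the GFP/RFP total-intensity ratio.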
ALDH1A1 block: inhibitors of human aldehyde dehydrogenase 1A1; Purified ALDH1A1, NADH fluorescence, propionaldehyde substrate; Potency, µM (top dose mostly 75.3 µM), without a hit: at the top dose activity, negative = inhibition, most hits filed as inhibitors; 220,000 compounds, 7.3% hits; P00352; AID 1030; active = well fitted inhibition curve with a large enough effect, not every such curve was filed as active; inconclusive = small, poorly fitted or top-dose-only effect, or another doubt; inactive = no such curve, though single readings can be large or run the other way;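 note: plate controls were no enzyme wells and a reference inhibitor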
Target sequence (P00352 whole entry, looked up): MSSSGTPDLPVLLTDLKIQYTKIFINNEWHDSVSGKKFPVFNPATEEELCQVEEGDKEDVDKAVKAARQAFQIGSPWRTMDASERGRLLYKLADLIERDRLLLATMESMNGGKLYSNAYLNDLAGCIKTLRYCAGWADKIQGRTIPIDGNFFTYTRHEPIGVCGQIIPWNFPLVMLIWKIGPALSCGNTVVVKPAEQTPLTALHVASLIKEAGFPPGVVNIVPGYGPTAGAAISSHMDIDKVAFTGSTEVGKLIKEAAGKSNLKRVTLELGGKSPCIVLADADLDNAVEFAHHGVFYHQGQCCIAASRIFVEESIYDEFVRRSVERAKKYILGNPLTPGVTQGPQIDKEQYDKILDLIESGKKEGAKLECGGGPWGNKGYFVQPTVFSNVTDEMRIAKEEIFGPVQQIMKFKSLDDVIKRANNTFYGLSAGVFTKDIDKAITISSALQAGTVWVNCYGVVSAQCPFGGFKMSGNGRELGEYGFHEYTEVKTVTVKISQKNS
HPGD inh: blocks human HPGD enzyme activity. purified HPGD, NADH fluorescence kinetic, PGE2 substrate. AID 894. P15428. Potency, µM, inactives show at the top dose activity change, negative = inhibition, actives largely listed as inhibitors. 150,000 compounds, 4.3% hits; active = well fitted inhibition curve with a large enough effect, not every such curve was filed as active; inconclusive = small, poorly fitted or top-dose-only effect, or another doubt; inactive = no such curve, though single readings can be large or run the other way; note: % is set by controls: 0 for no effect and ±100 for the full control effect
Target sequence (P15428 whole entry, looked up): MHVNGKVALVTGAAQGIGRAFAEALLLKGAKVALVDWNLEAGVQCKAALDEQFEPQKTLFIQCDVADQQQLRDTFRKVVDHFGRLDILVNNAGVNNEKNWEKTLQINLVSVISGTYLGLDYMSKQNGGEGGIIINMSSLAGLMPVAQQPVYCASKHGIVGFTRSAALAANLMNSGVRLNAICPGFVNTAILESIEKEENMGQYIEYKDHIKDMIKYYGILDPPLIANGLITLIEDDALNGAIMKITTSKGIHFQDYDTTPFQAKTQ
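20 nM HPGD preincubated 15 min at room temperature with compound in 50 mM Tris-HCl pH 8, 0.01% Tween 20. Started with 1 mM NAD+ and 30 uM prostaglandin E2; NADH fluorescence (360/450 nm) read 5 times over 30-s intervals, last minus first.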
Active calls of the source: *; u = inconclusive; x = no result given; [ ] = another dose, or the depositor's remark. Unless noted, calls come from the whole dose curve; as a rule, active = well fitted curve in the direction sought with a large enough effect; inconclusive = small, poorly fitted or top-dose-only effect, or another doubt; inactive = no such curve, though single readings can be large; an effect the other way counts as inactive or inconclusive. Potency is the fitted concentration of half-maximal effect.

SMILES	KinaseGlo FLuc	HTT aggregate	HTT cytoprotect	LMNA splice mod	ALDH1A1 block	HPGD inh
Cc1cc2c(=O)n(Cc3ccco3)c(SCC(=O)c3ccc(Cl)s3)nc2s1	3%	u	27%	20%	16µM*	28µM*
O=C(CN1C(=O)c2ccccc2C1=O)Nc1cccc2cccnc12	1%	16%	-7%	3%	-5%	-6%
CCC1CCCCN1S(=O)(=O)c1ccc(S(=O)(=O)N(Cc2cccs2)C2CC2)cc1 (configuration not stated)	0%	-24%	2%[10 µM]	u	u	-8%
CCn1c(O)c(C(C#N)=C2N=c3ccccc3=N2)c2ccccc21	-12%	21%	-13%	23%	u	-14%
Cc1ccc(N2C(=O)/C(=C\c3ccco3)SC2=S)cc1	-8%	2%	-12%	u	u	u
C=CCNC(=O)c1ccc2nccnc2c1	2%	-9%	3%[10 µM]	0%	-17%	16µM*
Cn1c(-c2cccc(Br)c2)cnc1NCc1cccnc1	2%	-14%	-18%[10 µM]	-13%	11µM*	-25%
CNc1nc(N2CCc3ccccc32)ncc1F	-28%	18%	-56%	u	u	-17%
CN(C)CC#Cc1cncc(C(=O)NNC(=O)Nc2ccc(Cl)cc2)c1	x	-6%[9.22 µM]	-4%[10 µM]	u	25µM*	x
O=C(CCCC(=O)OCC(=O)c1cccs1)Nc1ccc(F)cc1	0%	19%[9.22 µM]	3%[10 µM]	-9%[46 µM]	3%	x
CCOC(=O)C1CCCN(Cc2c(Cl)cccc2Cl)C1 (configuration not stated)	0%	13%	1%	-1%	u	11%
CC(C)(C)NCCOCCOc1ccc(Cl)cc1C(C)(C)C	6%	11%[9.22 µM]	-14%[10 µM]	-9%[46 µM]	-14%	x
O=C(CSc1nnc(SCc2ccc(Cl)cc2)s1)c1ccc2c(c1)OCO2	3%	11%	x	u	2.2µM*	-12%
CC(C)COCC(O)CCC(=O)NNC(=S)Nc1ccccc1 (configuration not stated)	0%	14%	19%[10 µM]	-3%	-4%	-16%
CCN(CC)CC(=O)N1c2ccccc2Sc2ccc(Cl)cc21	-1%	-9%	9%[10 µM]	-9%	1%	-15%
COc1ccc(C(C)=O)cc1COC(=O)c1cc(C)nc2ccccc12	0%	14%	4%	u	8.9µM*	x
O=C(N/N=C(\c1ccccc1)c1ccccn1)c1cccc([N+](=O)[O-])c1	-1%	6.3µM*	-139%	17%[46 µM]	18µM*	x
O=C1CCCC2=C1C1(O)C(=O)c3ccccc3C1(O)O2 (configuration not stated)	2%	-10%	-8%[10 µM]	23%	4µM*	-2%
Cc1cc(C)cc(NS(=O)(=O)c2ccc3c(c2)c(=O)n(C)c(=O)n3C)c1	-3%	8.9µM*	4%	u	6%	2%
O=C(Nc1ccccc1C(=O)OCc1nnc(-c2ccccc2)o1)c1ccco1	-5%	0%	4%	u	u	u
Cc1nn(Cc2ccccc2)c(Cl)c1C(=O)NCCc1ccc(Cl)cc1	-2%	9%	29%[10 µM]	u	u	-11%
C[C@H](c1ccccc1)N1C(=O)[C@H]2[C@@H]3[C@H](O)[C@H](O)CC(=O)[C@H]3CC[C@H]2C1=O	x	x	0%[10 µM]	x	9%[13.5 µM]	x
O=C(CO/N=C/c1cccc([N+](=O)[O-])c1)NC1CCCCC1	2%	-1%	32%[10 µM]	-11%	5%	u
O=C(Nc1cccc(F)c1)C1CC(=O)N(c2ccc(Cl)cc2)C1 (configuration not stated)	18%	-26%	-11%	5%	13%	-3%
COC(=O)CCCn1c(C)cc(C(=O)CCl)c1C	-1%	5%	-17%	-11%[9.22 µM]	0.5µM*	x
SMILES	KinaseGlo FLuc	HTT aggregate	HTT cytoprotect	LMNA splice mod	ALDH1A1 block	HPGD inh
CCN(CCCCN1C(=O)c2ccccc2C1=O)c1ccc2c(c1)C(=O)N(C)C2=O	-2%	-17%	-2%	-6%	u	10µM*
CC(=O)OC1c2ccccc2C(=O)N1Cc1ccccc1Cl (configuration not stated)	3%	-15%	-4%	-7%	u	18µM*
CCn1c(SCC(=O)N/N=C/c2ccc(C)o2)nnc1-c1ccccc1	6%	-11%	-4%[10 µM]	-2%	11µM*	u
COc1ccc(Cn2c(-c3ccc(OC)cc3)nc3c(c(=O)c4ccccc4n3C)c2=O)cc1	0%	17%	4%[10 µM]	-11%	0.28µM*	-3%
CCOC(=O)N1CCC(NC(=O)c2ccc3c(=O)n4c(nc3c2)CCCC4)CC1	-1%	15%	-14%[0.074 µM]	9%	2µM*	-6%
O=C(Nc1cccc(S(=O)(=O)C(F)F)c1)c1ccc(S(=O)(=O)N2CCCCC2)cc1	1%	u	x	u	u	x
CN(C)c1ccc(/C=N/NC(=O)c2ccnn2C)cc1	1.8µM*	-2%[9.22 µM]	-7%[10 µM]	x	u	x
CN(C)NC(=S)NC(=O)C12CC3CC(CC(C3)C1)C2	5%	14%	-10%	u	28µM*	x
C/C(=N/NC(=O)c1ccncc1)c1ccccc1Cl	-5%[7.66 µM]	x	2%[10 µM]	x	8%[13.5 µM]	-5%
CN(C)/C=N/c1ncc(C(=O)OC(C)(C)C)s1	2%	3%	-25%	x	u	x
CCn1c2ccccc2c2cc(NC(=O)CSc3nnc(-c4cccc(C)c4)o3)ccc21	4%	0%[9.22 µM]	-28%	u	18µM*	-10%
Cc1ccc(SCC(=O)N2CCCC2)cc1	-2%	-4%	-6%[10 µM]	-5%	-6%	-24%
c1ccc2c(c1)CC(N1CCCCC1)c1ccccc1N2 (configuration not stated)	0%	2%	16%	0%	-9%	-9%
O=C(Nc1cccc(-c2nc3ccccc3s2)c1)c1cc(=O)c2ccccc2o1	2%	19%	-5%[10 µM]	6%	u	u
COc1cc2[nH]c(=S)nc(NCCCOC(C)C)c2cc1OC	0%	2%	13%	12%	u	18µM*
COc1cccc(OC)c1-c1nn2c(-c3cc(-c4ccccc4)n[nH]3)nnc2s1	0%	-6%	-28%[0.074 µM]	u	6%	13µM*
CC(=O)C1=C(O)C(=O)N(Cc2ccco2)C1c1ccccc1F (configuration not stated)	1%	-12%	-16%	x	10µM*	x
CC(=O)Nc1sc2c(c1CN1CCCC1)CCCC2	x	6%[9.22 µM]	12%[10 µM]	x	x	x
Cc1ccc2cccc(NC(=S)NC(=O)c3ccnn3C)c2n1	1%	5%	2%[10 µM]	-8%	10µM*	-2%
FC(F)(F)c1cnc(NNC(=S)Nc2cccnc2)c(Cl)c1	-1%	u	-113%	u	2.2µM*	x
COc1cccc(Nc2nc(-c3ccc4c(c3)OCCO4)cs2)c1	4%	u	-78%	u	u	-22%
